Assay outcomes as filed in PubChem.
FMDV inh = antivirals against foot and mouth disease virus | Potency, µM (top dose mostly 57.9 µM), without a hit: at the highest dose activity change, negative = inhibition, actives largely listed as inhibitors | 410,000 compounds, 1.2% hits | FMDV antiviral cell-based qHTS; calls by dose curve; tested in HEK293T cells; further: read-out not given here; potency means the concentration at half of the fitted maximal effect; nearly all actives have a fitted effect of over 45% in size
LASV entry inh = inhibitors of Lassa virus binding or cell entry. Lassa virus pseudotype entry inhibition, cell reporter. Potency, µM (highest dose often 37.9 µM), inactives show top-dose activity change, negative = inhibition, usual class: inhibitors. 300,000 compounds, 1.2% hits. AID 540256; calls by dose curve; tested in HEK293 cells; further: potency means the concentration at half of the fitted maximal effect; nearly all actives have a fitted effect of over 50% in size
MARV entry inh = inhibitors of Marburg virus binding or cell entry; Marburg virus pseudotyped entry inhibition, cell reporter; Potency, µM (series often up to 37.8 µM), inactives show at the highest dose activity change, negative = inhibition, hits mostly inhibitors; 300,000 compounds, 1.8% hits; AID 540276; calls by dose curve; tested in HEK293 cells; further: potency means the concentration at half of the fitted maximal effect
HCMV antiviral = human cytomegalovirus inhibition; HFF cells, HCMV-luciferase reporter, 72 h; hits give low values; activity change, negative = inhibition, % at 57.5 µM; 410,000 compounds, 4.5% hits; in the data active means activity change below about -60%; inconclusive means no clear call, values can overlap the other calls; inactive means above about -39%
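Screen run at 2 compound doses on HFFs infected with reporter HCMV, MOI 1 PFU/cell. Luciferase activity from cell lysates at 72 h post infection gave inhibition relative to buffer-only and Salinomycin wells.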
Numbers without * were called inactive; ? = inconclusive; nt = no result shown; ! = not active in a repeat; [ ] = another dose, or the depositor's remark. Sampled rows, rich in hits. Any-hit rate of the full collection: about 6.2%. On the % scale 0 is the no-effect control and ±100 the full control effect.

SMILES | FMDV inh | LASV entry inh | MARV entry inh | HCMV antiviral
CC1=NN(c2ccccc2)C(=O)/C1=C\C=C1/N(C)c2ccccc2C1(C)C | -22% | ? | 11µM* | -38
CCOC(=O)Cn1c(=N)n(Cc2ccc(C(C)(C)C)cc2)c2ccccc21 | ? | 9%[46.1 µM] | nt | ?
c1ccc(-c2csc3ncnc(NCCN4CCOCC4)c23)cc1 | 22µM* | -29% | -12% | -77*
CCOc1ccc(CCNC(=O)C2CCN(C(=O)c3cc4sccc4n3CC)CC2)cc1OCC | ? | nt | ? | -28
COc1ccc2oc(=O)c(-c3csc(-c4ccc(Br)cc4)n3)cc2c1 | -6% | 14%[46.1 µM] | nt | 24
COc1cc(Cl)c(C)cc1NS(=O)(=O)c1c(C)nc2sccn2c1=O | 19% | -7%[46.1 µM] | nt | 16
COc1ccc(/C=C2\Sc3ccc(C(=O)N4CCN(Cc5ccccc5)CC4)cc3N(C)C2=O)cc1OC | 13µM* | nt | nt | -83*
C[C@H](N)c1cccc(Cl)c1Cl | nt | nt | 9% | nt
O=C1CCC[C@H]2[C@@H](Cc3ccccc3)[C@@H](NS(=O)(=O)c3ccc(Br)cc3)CC[C@]23CCCN13 | nt | nt | nt | -17
COc1ccc(NC(=O)N2CC3(CCNCC3)C2)cc1 | 20% | nt | nt | nt
COc1cc(/C=C2\C(=O)ON=C2c2ccc(Cl)cc2)ccc1O | 25µM* | -22%[46.1 µM] | ? | 19
COc1ccccc1-c1noc2nc(Nc3cccc(Cl)c3)ccc12 | nt | nt | nt | 18
COC(=O)[C@@H]1CCCN1Cc1ccc2c(c1)CN(Cc1ccccc1C)CCO2 | -10% | nt | nt | nt
CCC1(C2CCN(C(=O)c3ccccc3C(C)=O)CC2)NC(=O)N(CCc2scnc2C)C1=O (stereo not given) | -9% | nt | nt | nt
Nc1cccnc1S(=O)(=O)c1ccccc1 | 11% | ? | 0%[46.1 µM] | 8
O=C(NC(=S)N(CCc1ccccc1)CCc1ccccc1)c1ccco1 | 7% | 8.9µM* | ? | -19
N#C/C(=C\Nc1ccccc1O)c1nc2ccccc2o1 | ? | ? | ? | -95*
Cc1oc(-c2ccc(Cl)cc2)nc1CN1CCC(C(=O)NCCCN2CCOCC2)CC1 | -2% | ? | 13µM* | 96
Cc1cc(C)cc(OCC(=O)N2CCC(c3nc4ccccc4s3)CC2)c1 | 0% | 6%[46.1 µM] | -2%[46.1 µM] | 5
Cc1ccc[n+](CC(=O)Nc2cc(C(F)(F)F)ccc2Cl)c1 | nt | 5% | 6% | -22
Cc1ccc(C(=O)N(Cc2nc(-c3ccc(C)cc3)no2)C(C)C)cc1 | -23% | nt | nt | 6
Cc1ccccc1-c1nc(CN2CCC(C(=O)NCCCN3CCCC(C)C3)CC2)c(C)o1 (stereo not given) | -13% | ? | ? | -63*
COc1ccc(NC(=O)C(NC(=O)Cc2cccs2)c2ccccc2)cc1 (stereo not given) | 24% | -1% | ? | -68*
COc1ccc(C(C)=O)cc1CSc1nnc(Nc2ccccc2C)s1 | 0% | -18% | -8% | -62*
CCOC(=O)c1c(C)oc2c1c(C(c1ccccc1)N1CCOCC1)c(O)c1ccccc12 (stereo not given) | 74% | 23µM* | ? | 198
SMILES | FMDV inh | LASV entry inh | MARV entry inh | HCMV antiviral
Nc1cccc(-c2nc3cc(S(=O)(=O)c4ccc5oc(-c6cccc(N)c6)nc5c4)ccc3o2)c1 | -22% | ? | ? | -83*
CCN(CC)C(=O)c1ccc(NC(=O)c2ccc(N3CCCC3=O)cc2)cc1 | -3% | nt | nt | 9
O=C(Nc1ccc(F)c(Cl)c1)c1ccc2c(Cl)c3c(nc2c1)CCCC3 | 11% | 12%[46.1 µM] | ? | 0
CCCCC(CC)CNC(=O)CCCn1c(=O)[nH]c2ccsc2c1=O (stereo not given) | 8% | ? | 8%[46.1 µM] | -21
O=C(c1cc2cc(F)ccc2[nH]1)N(Cc1cccnc1)CC1CCCN(C2CCCCC2)C1 (stereo not given) | 28% | nt | nt | -11
CCc1ccc(OC(=O)CSc2nnc(-c3ccc(OC)c(OC)c3)o2)cc1 | 2% | 6%[46.1 µM] | -3%[46.1 µM] | 10
Cc1ccc(C(=O)Nc2nc(-c3ccccn3)cs2)cc1S(=O)(=O)N1CCOCC1 | ? | nt | nt | -97*
C=CCN=C1NN=C(c2cc(C)n(CC=C)c2C)CS1 | 18µM* | ? | ? | -88*
O=C(Nc1cc(-c2nc3cc(Cl)ccc3o2)ccc1Cl)c1cc2ccccc2o1 | 0% | 10%[46.1 µM] | -3%[46.1 µM] | -6
Cc1cnc(-n2ncc(C(=O)NCc3ccncc3)c2C2CC2)nc1-c1cccs1 | -29% | nt | nt | nt
CCSc1nsc(NC(=O)Nc2ccccc2Cl)n1 | 3% | -23%[46.1 µM] | ? | 29
CCOC(=O)N1CCC(NC(=O)CCc2c(C)nc3c(c(C)nn3C(C)(C)C)c2C)CC1 | ? | ? | ? | -73*
Cc1csc(CNc2ncnc3ccc(-c4ccc5c(c4)OCCO5)cc23)c1 | -21% | nt | nt | 8
CC(=O)NC(Cc1ccccc1)C(=O)NC1CCN(C(=O)c2ccc([N+](=O)[O-])cc2)CC1 (stereo not given) | -15% | 7% | 9% | -22
CC1(C)SC2C(NC(=O)C(NC(=O)N3CCNC3=O)c3ccccc3)C(=O)N2C1C(=O)O (stereo not given) | -3% | nt | nt | nt
CCCCC[C@H](O)C=C[C@H]1[C@H](O)CC(=O)[C@H]1CCCCCCC(=O)O | -14% | nt | nt | nt
COc1ccc(CNC(=O)c2cccc(S(=O)(=O)N3CCCCC3)c2)cc1OC | ? | nt | nt | -87*
CN(C)C(=O)CCc1ccc2c3c([nH]c2c1)[C@]1(C)[C@@H](C(=O)N2CCCCC2)C[C@H](CC(=O)NCC24CC5CC(CC(C5)C2)C4)C(=O)N1CC3 | -26% | nt | 0% | -90*
CSc1ccc(NC(=O)Nc2cc(C)ccn2)cc1 | -43% | 7.1µM* | 7.1µM* | 6
CCc1nn2c(=O)c(S(=O)(=O)Nc3ccc(Cl)cc3)c(C)nc2s1 | -19% | 3%[46.1 µM] | -23%[46.1 µM] | 53
CCN(CCCNC(=O)c1cc2c(=O)[nH]c3ccc(C)cc3c2s1)Cc1ccccc1 | ? | ? | 11µM* | -106*
COCc1c(C(=O)OCC(=O)c2c(N)n(CC(C)C)c(=O)n(C)c2=O)oc2ccccc12 | 32µM* | -27% | -28% | -8
C=CC(=O)N1C/C(=C/c2ccccc2)C(=O)/C(=C\c2ccccc2)C1 | 7.9µM* | ? | 2.8µM* | -97*
CCOC(=O)c1c(C)nc(C(Cl)(Cl)Cl)nc1N | 2% | 20%[46.1 µM] | 16%[46.1 µM] | -36
CCOc1ccc(C(=O)c2ccncc2)cc1 | nt | -5% | 2% | 14
COc1ccc(C[C@@H]2OC3(C=CC(=O)C=C3)O[C@H]2Cc2ccc(OC)cc2)cc1 | 14µM* | ? | 2.5µM* | nt
Cc1ccc(-c2nc(CS(=O)CC(=O)N3CCN(c4ccc(F)cc4)CC3)c(C)o2)cc1 (stereo not given) | ? | ? | ? | -63*!
COC(=O)[C@]1(C#N)[C@@H](c2ccccc2)C(=O)N(Cc2ccc(Cl)cc2)[C@@H]1c1ccc(OC)cc1 | nt | nt | nt | -30
